Experimental data from PubChem BioAssay (EPA / NIEHS).
Results filed as inconclusive are left out. The source made the active and inactive calls. How the source made its calls, unless noted: active means hit-call score of the fitted dose curve at least 0.9, where 1 is the maximum; inconclusive means response in the unintended direction; inactive means score below 0.9.

How the values were obtained:
[1] = read-out: solute carrier (SLC22A6), SLC22A6 (gene 9356); assay: LTEA_HepaRG_SLC22A6: Life Technologies and Expression Analysis (LTEA) Assay for solute carrier (SLC22A6) using HepaRG (AID 2283653; active means hit-call score of the fitted dose curve at least 0.9, where 1 is the maximum; inactive means score below 0.9); settings: mRNA level, 48 h; actives raise or lower the signal
Method in brief: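 Read-out is SLC22A6 transcript level by qRT-PCR, normalised to three housekeeping genes and fitted for gain or loss relative to 0.5% DMSO vehicle. Human HepaRG cells received chemicals at up to 100 uM for 48 h.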

[2] = Tanguay_ZF_120hpf_SWIM_legacy: (Legacy) Oregon State University Tanguay Lab 120 Hour Post-fertilization zebrafish Assay for Swim Bladder Malformation (AID 2283654);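 further: swim bladder malformation in each larva scored yes or no under brightfield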
Method in brief: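 Embryos lacking chorions were exposed individually and statically to test chemical from 6 to 120 hpf at 28C, with 0.64% DMSO as vehicle. At 120 hpf, swim bladder malformation was recorded as present or absent by brightfield microscopy.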

[3] = Tanguay_ZF_120hpf_TRUN_legacy: (Legacy) Oregon State University Tanguay Lab 120 Hour Post-fertilization zebrafish Assay for Truncated Body (AID 2283655)
Method in brief: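 Truncated body is recorded as a binary endpoint at 120 hpf by brightfield imaging of wild-type 5D larvae. Exposure runs statically from 6 hpf at 28C with 0.64% DMSO; embryos dying earlier are not scored.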

[4] = read-out: solute carrier (SLC10A1), SLC10A1 (gene 6554); assay: LTEA_HepaRG_SLC10A1: Life Technologies and Expression Analysis (LTEA) Assay for solute carrier (SLC10A1) using HepaRG (AID 2283657; active means hit-call score of the fitted dose curve at least 0.9, where 1 is the maximum; inactive means score below 0.9); settings: mRNA level, 48 h; actives raise or lower the signal
Method in brief: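 Transcript levels were measured by qRT-PCR after human HepaRG cells received test chemical for 48 hours, up to 100 uM in half-log dilutions. Values come from bidirectional concentration-response fitting relative to 0.5% DMSO vehicle.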

[5] = read-out: matrix metalloproteinase-1 (MMP1), MMP1 (gene 4312); assay: LTEA_HepaRG_MMP1: Life Technologies and Expression Analysis (LTEA) Assay for matrix metalloproteinase-1 (MMP1) using HepaRG (AID 2283658; active means hit-call score of the fitted dose curve at least 0.9, where 1 is the maximum; inactive means score below 0.9); settings: mRNA level, 48 h; actives raise or lower the signal
Method in brief: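 HepaRG, ~100,000 cells/well, 48 h pre-culture; serum-free induction medium; test chemical 8 conc (max 100 uM, half-log), duplicate, 48 h; 0.5% DMSO; qRT-PCR MMP1, housekeeping-normalized; gain/loss fit vs DMSO.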

[6] = read-out: ABC Transporter (ABCB1), ABCB1 (gene 5243); assay: CLD_ABCB1_6hr: CellzDirect (CLD) Gene Expression Assay for ABC Transporter (ABCB1) at 6 hours (AID 2283659);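 further: hits raise ABCB1 transcript above the DMSO vehicle baseline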
Method in brief: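 Primary human hepatocytes (two donor preparations) dosed daily for two days with chemicals at multiple concentrations, 0.2% DMSO vehicle; harvested 6 h post-dose. ABCB1 mRNA induction quantified by qNPA chemiluminescence; gain-of-signal fitted versus DMSO.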

[7] = read-out: xenobiotic metabolism (CYP1A1), CYP1A1 (gene 1543); assay: CLD_CYP1A1_6hr: CellzDirect (CLD) Gene Expression Assay for xenobiotic metabolism (CYP1A1) at 6 hours (AID 2283661);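 on AC50: potency for transcript induction above DMSO vehicle baseline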
Method in brief: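 Primary human hepatocytes from two donors, compound versus 0.2% DMSO vehicle. CYP1A1 mRNA measured 6 h after dosing by quantitative nuclease protection assay with chemiluminescent read-out; induction fitted relative to DMSO, cytotoxicity flagged by microscopy.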

[8] = read-out: xenobiotic metabolism (CYP1A2), CYP1A2 (gene 1544); assay: CLD_CYP1A2_6hr: CellzDirect (CLD) Gene Expression Assay for xenobiotic metabolism (CYP1A2) at 6 hours (AID 2283663);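 on AC50: potency is for induction meaning a rise in mRNA above DMSO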
Method in brief: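 Primary human hepatocytes from two donor preparations, dosed daily with multiple concentrations in 0.2% DMSO and harvested at 6 h. CYP1A2 mRNA induction measured by chemiluminescent qNPA, gain of signal fitted against DMSO; cytotoxicity flagged morphologically.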

[9] = read-out: alkyl and aryl transferase (GSTA2), GSTA2 (gene 2939); assay: CLD_GSTA2_6hr: CellzDirect (CLD) Gene Expression Assay for alkyl and aryl transferase (GSTA2) at 6 hours (AID 2283666)
Method in brief: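 Primary human hepatocytes from two donor preparations were dosed daily with fresh compound at multiple concentrations, 0.2% DMSO vehicle. GSTA2 mRNA was measured at 6 hours by qNPA chemiluminescence; induction fitted relative to DMSO, with cytotoxicity flagged morphologically.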

[10] = Tanguay_ZF_120hpf_TR_legacy: (Legacy) Oregon State University Tanguay Lab 120 Hour Post-fertilization zebrafish Assay for Touch Response (AID 2283667)
Method in brief: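 5D WT embryos; static exposure to 120 hpf, 28C, sealed/dark; DMSO 0.64% v/v final. TR scored present/absent; dead embryos excluded. Pos ctrl 5uM trimethyltin chloride.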

[11] = read-out: Cytochrome P450 (CYP24A1_1), CYP24A1 (gene 1591); assay: LTEA_HepaRG_CYP24A1_1: Life Technologies and Expression Analysis (LTEA) Assay for Cytochrome P450 (CYP24A1_1) using HepaRG (AID 2283671; active means hit-call score of the fitted dose curve at least 0.9, where 1 is the maximum; inactive means score below 0.9); settings: mRNA level, 48 h; actives raise or lower the signal
Method in brief: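 In this test, gene induction or suppression of CYP24A1 in human HepaRG liver cells is measured by qRT-PCR after 48 h chemical treatment (eight concentrations, maximum 100 uM). Values are fitted bidirectionally relative to DMSO.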

[12] = read-out: glucuronosyltransferase (UGT1A1), UGT1A1 (gene 54658); assay: CLD_UGT1A1_6hr: CellzDirect (CLD) Gene Expression Assay for glucuronosyltransferase (UGT1A1) at 6 hours (AID 2283672)
Method in brief: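 Primary human hepatocytes from two donor preparations, dosed with fresh solutions in 0.2% DMSO, harvested at 6 h. UGT1A1 mRNA measured by qNPA chemiluminescence; induction fitted upward versus DMSO.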

[13] = read-out: xenobiotic metabolism (CYP1A1), CYP1A1 (gene 1543); assay: CLD_CYP1A1_24hr: CellzDirect (CLD) Gene Expression Assay for xenobiotic metabolism (CYP1A1) at 24 hours (AID 2283673);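 further: CYP1A1 mRNA level by quantitative nuclease protection with chemiluminescence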
Method in brief: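 Primary human hepatocytes dosed daily with fresh solutions in 0.2% DMSO vehicle. mRNA measured at 24 h by quantitative nuclease protection assay with chemiluminescence; gain-of-signal fit versus DMSO, with morphology-based cytotoxicity flags.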

[14] = read-out: xenobiotic metabolism (CYP2C9), CYP2C9 (gene 1559); assay: CLD_CYP2C9_6hr: CellzDirect (CLD) Gene Expression Assay for xenobiotic metabolism (CYP2C9) at 6 hours (AID 2283664)
Method in brief: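 Primary human hepatocytes dosed daily with test chemicals at multiple concentrations; harvested at 6 h. CYP2C9 mRNA induction measured by qNPA chemiluminescence. Gain of signal fitted against 0.2% DMSO vehicle; cytotoxicity annotated from phase-contrast morphology.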

[15] = read-out: sulfotransferase (SULT2A), SULT2A1 (gene 6822); assay: CLD_SULT2A_6hr: CellzDirect (CLD) Gene Expression Assay for sulfotransferase (SULT2A) at 6 hours (AID 2283669);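 further: hits raise transcript level above the DMSO vehicle baseline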
Method in brief: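 Primary human hepatocytes from two donor preparations were dosed daily with chemicals or 0.2% DMSO and harvested at 6 h. Transcript induction read by qNPA chemiluminescence, fitted for gain of signal relative to DMSO; morphology-based cytotoxicity annotated.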

[16] = read-out: Broad substrate specificity ATP-binding cassette transporter ABCG2 (Homo sapiens) (UniProt Q9UNQ0); assay: CLD_ABCG2_6hr: CellzDirect (CLD) Gene Expression Assay for ABC Transporter (ABCG2) at 6 hours (AID 2283660)
Method in brief: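 Primary human hepatocytes dosed daily with chemicals at multiple concentrations (0.2% DMSO vehicle), harvested 6 h after dosing. ABCG2 mRNA induction read by quantitative nuclease protection assay (qNPA) chemiluminescence; gain of signal fitted against DMSO baseline.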

[17] = system: Thyroperoxidase (TPO), gene 54314; assay: CCTE_Simmons_AUR_rTPO: CCTE's Amplex UltraRed Assay for Thyroperoxidase (TPO) Inhibition, Simmons Lab (AID 2283662);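 on AC50: potency for loss of signal meaning inhibition of peroxidase activity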
Method in brief: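 Endpoint is decreased Amplex UltraRed fluorescence after a 30-min, 37C reaction of rat thyroid microsomes with 300 uM H2O2. Eight test concentrations (5 nM–87.5 uM final) in 0.5% DMSO, three biological replicates each.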

[18] = read-out: ABC Transporter (ABCB11), ABCB11 (gene 8647); assay: CLD_ABCB11_24hr: CellzDirect (CLD) Gene Expression Assay for ABC Transporter (ABCB11) at 24 hours (AID 2283674; active means hit-call score of the fitted dose curve at least 0.9, where 1 is the maximum; inactive means score below 0.9)
Method in brief: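 Primary human hepatocytes were dosed daily for two days, with 0.2% DMSO vehicle. ABCB11 mRNA induction was measured at 24 hours by quantitative nuclease protection assay with chemiluminescence. Gain of signal was fitted relative to DMSO.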

[19] = CCTE_Simmons_CellTiterGLO_HEK293T: Viability Assessment in CCTE's Assays for Thyroperoxidase (TPO) Inhibition, Simmons Lab (AID 2283665)
Method in brief: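 HEK293T cells in DMEM with 1% FBS, dosed 24 h at 37C with 8 concentrations, 5 nM–87.5 uM final, 0.5% DMSO. ATP measured by CellTiter Glo luminescence; loss of signal vs DMSO, three biological replicates.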

[20] = Tanguay_ZF_120hpf_NC_legacy: (Legacy) Oregon State University Tanguay Lab 120 Hour Post-fertilization zebrafish Assay for Notochord and Tail Malformation (AID 2283656)
Method in brief: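 Dechorionated Tropical 5D wild-type zebrafish embryos, one per well from 6 hpf, statically exposed to 120 hpf at 28C in 0.64% DMSO final. Notochord distortion scored present/absent by brightfield; dead embryos excluded.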

Measured: AC50

Broad substrate specificity ATP-binding cassette transporter ABCG2 (Homo sapiens), sequence (Q9UNQ0 whole entry, looked up): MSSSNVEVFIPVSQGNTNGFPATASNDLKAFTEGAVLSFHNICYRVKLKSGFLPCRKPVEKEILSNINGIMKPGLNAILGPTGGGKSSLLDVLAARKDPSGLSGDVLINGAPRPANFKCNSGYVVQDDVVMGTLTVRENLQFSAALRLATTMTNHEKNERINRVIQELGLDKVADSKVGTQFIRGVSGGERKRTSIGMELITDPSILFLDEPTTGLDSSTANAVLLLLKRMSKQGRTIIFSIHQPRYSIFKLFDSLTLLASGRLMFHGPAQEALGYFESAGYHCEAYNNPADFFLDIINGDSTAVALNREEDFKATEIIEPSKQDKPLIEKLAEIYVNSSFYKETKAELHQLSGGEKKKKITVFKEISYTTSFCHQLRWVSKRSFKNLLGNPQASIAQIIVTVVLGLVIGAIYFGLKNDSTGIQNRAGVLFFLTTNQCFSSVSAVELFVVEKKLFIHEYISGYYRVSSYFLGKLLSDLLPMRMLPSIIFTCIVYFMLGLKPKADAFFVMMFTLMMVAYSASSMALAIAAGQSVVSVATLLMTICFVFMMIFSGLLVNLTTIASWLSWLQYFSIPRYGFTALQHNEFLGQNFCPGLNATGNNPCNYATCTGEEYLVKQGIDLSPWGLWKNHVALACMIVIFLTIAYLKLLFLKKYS

CC(C)Oc1cccc(NC(=O)c2ccccc2C(F)(F)F)c1
active: [4] 74 µM | [7] 3 µM | [13] 20 µM
not listed: [14] | [15] | [16] | [17] | [18] | [19] | [20]
inactive: all other assays above

CCC(C)n1c(=O)[nH]c(C)c(Br)c1=O (configuration not stated)
inactive: [1] | [2] | [5] | [14] | [10] | [15] | [11]
active: [4] 21 µM | [7] 7.21 µM | [8] 9.68 µM | [13] 5.45 µM

CCCCC(O)(Cn1cncn1)c1ccc(Cl)cc1Cl (configuration not stated)
inactive: [2] | [3] | [6] | [16] | [8] | [10] | [12]
active: [13] 4.35 µM

CC1(C)CON(Cc2ccccc2Cl)C1=O
inactive: [2] | [3] | [6] | [16] | [8] | [9] | [10] | [13]

N#CN=C1SCCN1Cc1ccc(Cl)nc1
inactive: [2] | [3] | [6] | [16] | [9] | [10] | [15] | [12] | [13]

COC(=O)NS(=O)(=O)c1ccc(N)cc1
inactive: [2] | [3] | [6] | [16] | [7] | [14] | [9] | [10] | [18]
active: [17] 20.2 µM | [12] 20 µM | [13] 0.00106 µM

CC(C)(C)C(=O)C(Oc1ccc(Cl)cc1)n1cncn1 (configuration not stated)
inactive: [2] | [3] | [6] | [16] | [9] | [10] | [15] | [12]
active: [8] 12.4 µM | [13] 9.03 µM

Cc1cnc(C2=NC(C)(C(C)C)C(=O)N2)c(C(=O)O)c1 (configuration not stated)
inactive: [2] | [3] | [6] | [16] | [17] | [8] | [19] | [9] | [10] | [12] | [18]

Cc1ccc(N=CN(C)C=Nc2ccc(C)cc2C)c(C)c1
inactive: [2] | [3] | [20] | [6] | [16] | [8] | [14] | [9] | [10]
active: [13] 1.9 µM
